High-throughput results as filed in PubChem.
Six1-Eya2 inh – qHTS Assay for Inhibitors of the Six1/Eya2 Interaction; Homeobox protein SIX1 (Homo sapiens) + Protein phosphatase EYA2 (Homo sapiens), …; actives 0.56% (n = 360,000); AlphaScreen GST-Six1/His-Eya2 binding, biochemical; stronger effect = lower value; AID 651725, 2012; activity change, % (concentration not given with the values); in the data active = activity change below about -65%; inconclusive = mostly about -30% to -63%; note: % is set by controls: 0 for no effect and ±100 for the full control effect
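GST-Six1 + His-Eya2 (5X stock: 250/500 nM); Tris pH 8.0, 300 mM NaCl, 0.05% BSA, 0.02% Tween 20; GSH donor/Ni acceptor beads; 1 h 37 °C dark; AlphaScreen readout.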
G9a inh – qHTS Assay for Inhibitors of Histone Lysine Methyltransferase G9a | Histone-lysine N-methyltransferase EHMT2 (Homo sapiens), Q96KQ7 | G9a H3K9 monomethylation, AlphaScreen, 2 h | Potency, µM (doses to about 102 µM), inactives show top-dose activity, negative = inhibition, usual class: inhibitors | actives 8.8% (n = 350,000) | AID 504332, 2011; note: potency is the fitted concentration of half-maximal effect; % is set by controls: 0 for no effect and ±100 for the full control effect; nearly all actives have a fitted effect of over 75% in size
Target sequence (Q96KQ7 913-1193 limits assumed): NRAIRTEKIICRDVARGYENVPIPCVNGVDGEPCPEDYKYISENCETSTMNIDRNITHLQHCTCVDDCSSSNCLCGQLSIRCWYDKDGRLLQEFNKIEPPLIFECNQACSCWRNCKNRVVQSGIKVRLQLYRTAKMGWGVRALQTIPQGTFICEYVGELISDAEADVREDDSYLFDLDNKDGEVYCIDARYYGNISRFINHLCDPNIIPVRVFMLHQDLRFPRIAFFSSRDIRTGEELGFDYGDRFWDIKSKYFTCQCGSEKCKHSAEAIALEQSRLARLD
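G9a (20 nM) was preincubated 15 min with compound, then reacted 2 h at room temperature with 500 nM biotin-H3K9 peptide and 20 µM SAM. Monomethyl-H3K9 detected by AlphaScreen using anti-H3K9me1 antibody.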
JMJD2A Tudor – qHTS Assay for Inhibitors of JMJD2A-Tudor Domain; Lysine-specific demethylase 4A (Homo sapiens), O75164; AlphaScreen JMJD2A-Tudor / H3K4me3 peptide binding; Potency, µM (doses to about 114 µM), for inactives: at the highest dose activity change, negative = inhibition, most hits filed as inhibitors; actives 4.4% (n = 390,000); AID 504339, 2011; note: potency is the fitted concentration of half-maximal effect; % is set by controls: 0 for no effect and ±100 for the full control effect; nearly all actives have a fitted effect of over 50% in size
BAZ2B inh – qHTS Assay for Inhibitors of BAZ2B; Bromodomain adjacent to zinc finger domain protein 2B (Homo sapiens), Q9UIF8; AlphaScreen BAZ2B-H3K14Ac peptide displacement; Potency, µM (titrated, usually from 114 µM), for the others: at the top dose activity change, negative = inhibition, hits mostly inhibitors; actives 4.4% (n = 360,000); note: potency is the fitted concentration of half-maximal effect; % is set by controls: 0 for no effect and ±100 for the full control effect; nearly all actives have a fitted effect of over 60% in size
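Inhibition is scored as reduced AlphaScreen emission. The BAZ2B/b-H3(5-23)K14Ac complex (50 nM each) in PBS pH 7.4, 0.01% Tween-20 meets compound (up to 110 uM) for 30 min at RT before bead addition.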
CtBP-E1A blk – qHTS Assay for Inhibitors of the CtBP/E1A Interaction; CtBP / adenovirus E1A interaction (AlphaScreen); AlphaScreen GST-E1A/His-CtBP binding, 1536-well; stronger effect = lower value; activity change, % (concentration not given with the values); actives 0.49% (n = 340,000); in the data active = activity change below about -65%; inconclusive = mostly about -30% to -63%; note: % is set by controls: 0 for no effect and ±100 for the full control effect
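Homogeneous bead-based format: GST-tagged E1A captured on glutathione donor beads, His-tagged CtBP on nickel acceptor beads; compounds precede bead addition by 2 h at 37 °C.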
HP1b binding inh – HTS for Inhibitors of HP1-beta Chromodomain Interactions with Methylated Histone Tails | AlphaScreen HP1-beta / biotin-H3K9me3 peptide binding | Potency, µM (top dose mostly 114 µM), without a hit: at the highest dose activity change, negative = inhibition, most hits filed as inhibitors | actives 0.56% (n = 390,000) | AID 540317, 2011; note: potency is the fitted concentration of half-maximal effect; nearly all actives have a fitted effect of over 70% in size
Target sequence (P83916 whole entry, looked up): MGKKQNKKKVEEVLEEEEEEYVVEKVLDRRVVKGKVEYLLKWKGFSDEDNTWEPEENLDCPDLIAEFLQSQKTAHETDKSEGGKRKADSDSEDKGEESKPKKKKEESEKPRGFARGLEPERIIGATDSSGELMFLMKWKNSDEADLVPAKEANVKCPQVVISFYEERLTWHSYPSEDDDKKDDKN
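Compound inhibition of the preformed complex between 50 nM HP1-beta and 50 nM biotinylated H3K9me3 peptide was read by AlphaScreen. Buffer was PBS pH 7.4 with 0.01% Tween-20. Incubations ran 30 min at room temperature, with 10 ug/mL donor/acceptor beads.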
Numbers without * were called inactive; ? = inconclusive; · = not tested or not shown; ! = not confirmed by another sample; [ ] = another dose, or the depositor's remark. Rows were chosen to be rich in hits. Some 10% of all compounds tested hit in one or more screens of this group. Unless noted, calls come from the whole dose curve; as a rule, active = well fitted inhibition curve with a large enough effect; inconclusive = small, poorly fitted or top-dose-only effect; inactive = no such curve, though single readings can be large or run the other way.

SMILES | Six1-Eya2 inh | G9a inh | JMJD2A Tudor | BAZ2B inh | CtBP-E1A blk | HP1b binding inh
CC(C)C[C@@H](CNCC(=O)[C@H](CC(C)C)NC(=O)c1[nH]cnc1C(=O)N[C@H](CN)CC(C)C)NC(=O)c1nc[nH]c1C(=O)N[C@@H](Cc1ccccc1)C(=O)O | -6 | · | ? | · | -5 | 22%
Cc1ccc(-n2c([S-])c(C(=O)Nc3ccc(OC(F)F)cc3)[n+]3ccc(C(=O)NCCO)cc23)cc1C | -4 | 10µM* | -10% | -37% | -9 | 10%
CC(C)Oc1ccc(CNC(=O)C2CCN(Cc3cc4ccccc4n3Cc3ccccc3)CC2)cc1 | · | -1%[59 µM] | -24% | -13% | · | 19%
COc1ccc(C(=O)Nc2cccc(-c3nc4cccnc4s3)c2C)c(OC)c1 | · | 11µM* | ? | -25% | · | 0%
COc1ccc(Nc2c(C3CC3)nc3nc(C)cc(C)n23)cc1 | 2 | · | · | · | -4 | ·
CC(C)(C)OC(=O)N1CCC(c2c(C(=O)N3CCN(c4ccccn4)CC3)cnn2-c2ccccc2Cl)CC1 | · | -28%[59 µM] | -17% | 4%[57.1 µM] | · | 36%
CCc1ccc(N2Cc3ccccc3C2)cc1 | -1 | 10µM* | -32% | ? | 0 | 27%
CC(=O)NCCc1c[nH]c2ccc(O)cc12 | 6 | 11µM*! | -9% | · | -1 | 35%
COc1ccc(CNC2CCCCC2C)c(OC)c1 (centres undefined) | 0 | 14µM* | 2µM* | 56µM* | -1 | ?
O=C(O)c1ccc(-c2nc(-c3ccccc3)c(-c3ccccc3)[nH]2)cc1 | -12 | -2%[59 µM] | 79µM* | ? | 1 | 40µM*
COc1ccc(C2/C(=C(/O)c3ccc(F)cc3)C(=O)C(=O)N2c2ccccn2)cc1OC (centres undefined) | 7 | -10% | 18µM* | -2% | 4 | 23%
COc1ccc(C2CC(=O)C(CS(=O)(=O)c3ccccc3)C(=O)C2)cc1 (centres undefined) | 9 | 45% | -4%[11.4 µM] | 15% | · | -10%
CC[n+]1c(C)cc(C)n1-c1ccccc1 | 14 | 50µM* | ? | · | 4 | 27%
COC(=O)c1c(NC(=O)c2ccoc2C)sc2c1CCC2 | -1 | ? | ? | ? | 1 | -11%
COCCn1c(-c2ccc(Cl)cc2)cnc1SCC(=O)NCc1cccs1 | -11 | 45µM* | ? | ? | -9 | ?
Cc1cc(C)c2c(CC(=O)Nc3cc(C(F)(F)F)ccc3Cl)coc2c1 | · | 6%[59 µM] | -28% | 2% | · | 27%
CC(=O)N1CCc2c(sc3c2c(=O)n(-c2ccccc2)c(=O)n3CC(=O)Nc2ccccc2)C1 | · | 6%[59 µM] | 79µM* | -2% | · | 9%
COc1ccc(Nc2nc(NCc3ccco3)nc(N/N=C/c3ccccc3)n2)cc1 | -23 | ? | ? | 79µM* | -16 | 4%
CC(C)(C)c1ccc(-n2ncc3c2CCCC3NC(=O)C2=NNC(=O)CC2)cc1 (centres undefined) | 2 | -24% | -21% | -8% | 2 | 33%
O=C(Nc1cccc(S(=O)(=O)N2CCCC2)c1)c1cccc(S(=O)(=O)N2CCOCC2)c1 | -9 | 22%[12.7 µM] | -2% | 5% | · | 32%
C(=N\Nc1nc(-c2ccccn2)nc2ccccc12)/c1ccccc1 | ? | -16% | ? | 50µM* | -29 | 12%
Cc1cc(C)n(-c2nc3ccccc3s2)n1 | 26 | 83% | 87% | 111% | 0 | 158%
CCOc1ccccc1Oc1coc2cc(OCC(=O)O)ccc2c1=O | 3 | 14µM* | -15% | -32% | 3 | -21%
Cc1ccc(CNc2ncnc3c2nnn3C)cc1 | · | -4%[59 µM] | -15% | -2% | · | 1%
COc1ccccc1C(=O)NNC(=O)C(=O)NC(C)(C)C | 1 | -22% | -10% | 89µM* | 5 | 56%
SMILES | Six1-Eya2 inh | G9a inh | JMJD2A Tudor | BAZ2B inh | CtBP-E1A blk | HP1b binding inh
Cc1c(Cl)cnc(NC(=O)COC(=O)c2ccc3ncsc3c2)c1Cl | -10 | ? | ? | 50µM* | -9 | 0%
CCCCN=C(NNc1ccc(Br)cc1)C(=O)OCC | -19 | 11µM* | ? | ? | -12 | -10%
COc1cccc(CCc2nnc(N)s2)c1 | 5 | 79µM* | -4% | -3% | · | 8%
Fc1ccc2c(c1)C(c1ccc(N3CCOCC3)cc1)=NNC(c1cccs1)=N2 | -23 | 20µM* | 25µM* | 35µM* | -23 | -37%
CCOC(=O)C1CCN(C2=NC(=O)/C(=C/c3ccc(Cl)cc3)S2)CC1 | 1 | 0% | -12% | ? | 2 | 23%
CN1CCc2cc(NC(=O)Nc3cccnc3)ccc21 | · | 44%[12.7 µM] | · | · | · | ·
COc1ccc(-c2cc(-c3ccc(OC)c(OC)c3)n[nH]2)c(O)c1 | -20 | ? | -29% | 4% | -24 | 8%
CC(C)C(=O)NC(c1cccc([N+](=O)[O-])c1)c1c(O)ccc2ccccc12 (centres undefined) | 3 | · | -10% | -6% | 18 | 26%
Nc1ncn([C@H]2O[C@@H](CO)[C@@H](O)[C@@H]2O)c(=O)n1 | · | 32%[21.5 µM] | · | · | · | ·
CCOC(=O)c1c(C)[nH]c(C)c1S(=O)(=O)N1CCCC(C(=O)Nc2cccc(CC)c2)C1 (centres undefined) | · | -31%[59 µM] | -25% | -27% | · | 10%
COc1ccccc1Cn1c(=S)[nH]c2cc(C(=O)N3CCC(C(N)=O)CC3)ccc2c1=O | 9 | 79µM* | -7% | -13% | 1 | 49%
O=C(CN1C(=O)S/C(=C\c2ccc(Cl)cc2)C1=O)NC1C=CS(=O)(=O)C1 (centres undefined) | 1 | 10% | 20µM* | -13%[57.1 µM] | 11 | 0%
COc1ccc(OCCNc2cc(N3CCOCC3)ccc2[N+](=O)[O-])cc1 | ? | ? | 79µM* | ? | ? | -21%
CCOc1ccccc1NC(=S)/C(=C(\[O-])c1ccc2c(c1)OCCO2)[n+]1ccc(CC)cc1 | -2 | 8.9µM* | -34%[57.1 µM] | ? | -11 | ?
O=S(=O)(N/N=C1/CC(c2ccccc2)Oc2ccccc21)c1ccc(Br)cc1 (centres undefined) | -9 | ? | -35% | -15% | -17 | 6%
